Activity calls are given as the source filed them. Rule for the calls, unless noted: active = hit-call score of the fitted dose curve at least 0.9, where 1 is the maximum; inactive = score below 0.9.
How the values were obtained:
[1] = CEETOX_H295R_11DCORT: CeeTox H295R High-throughput Steroidogenesis Assay for 11-Deoxycortisol (11DCORT) (AID 2283432); conditions: actives raise or lower the signal;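 for AC50: 11-deoxycortisol secreted into the medium measured by LC-MS/MS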
Outline: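 Adrenal carcinoma line H295R, run per OECD 456 with minor changes, was forskolin-stimulated (10 uM, 48 h) before a 48 h chemical exposure at 0.1% DMSO. Secreted 11-deoxycortisol was quantified by HPLC-MS/MS.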

[2] = CEETOX_H295R_OHPREG: CeeTox H295R High-throughput Steroidogenesis Assay for OH-Pregnenolone (OHPREG) (AID 2283434); conditions: actives raise or lower the signal
Outline: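 Human adrenal H295R cells were prestimulated 48 h with 10 uM forskolin, then exposed 48 h to chemical in 0.1% DMSO. Medium 17alpha-hydroxypregnenolone was quantified by HPLC-MS/MS after MTBE extraction; bidirectional fitting versus DMSO baseline.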

[3] = CEETOX_H295R_OHPROG: CeeTox H295R High-throughput Steroidogenesis Assay for OH-Progesterone (OHPROG) (AID 2283435); conditions: actives raise or lower the signal
Outline: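 H295R adrenal cells prestimulated 48 h with 10 uM forskolin, then exposed 48 h to chemical (0.1% DMSO final). 17alpha-hydroxyprogesterone in medium quantified by HPLC-MS/MS; bidirectional fit versus DMSO, with MTT viability measured in the same wells.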

[4] = CEETOX_H295R_CORTIC: CeeTox H295R High-throughput Steroidogenesis Assay for Corticosterone (CORTIC) (AID 2283437); conditions: actives raise or lower the signal;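 note: corticosterone secreted into medium quantified by mass spectrometry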
Outline: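 H295R cells were prestimulated 48 h with 10 uM forskolin, then exposed 48 h to test chemical in 0.1% DMSO. Medium corticosterone was MTBE-extracted and quantified by HPLC-MS/MS; bidirectional fit versus DMSO baseline.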

[5] = CEETOX_H295R_CORTISOL: CeeTox H295R High-throughput Steroidogenesis Assay for Cortisol (AID 2283438); conditions: actives raise or lower the signal;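 note: cortisol secreted into medium quantified by LC-MS/MS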
Outline: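 Forskolin-primed H295R cells (10 uM, 48 h) treated 48 h with test chemical in 0.1% DMSO. Cortisol in medium quantified by MTBE extraction and HPLC-MS/MS; bidirectional fit vs DMSO, MTT viability in same wells.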

[6] = CEETOX_H295R_DOC: CeeTox H295R High-throughput Steroidogenesis Assay for DOC (AID 2283439); conditions: actives raise or lower the signal
Outline: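 H295R cells prestimulated 48 h with 10 uM forskolin, then exposed 48 h to test chemical (0.1% DMSO final). Medium 11-deoxycorticosterone measured by HPLC-MS/MS after MTBE extraction; bidirectional fit vs DMSO, viability checked by MTT in same wells.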

[7] = CEETOX_H295R_ESTRADIOL: CeeTox H295R High-throughput Steroidogenesis Assay for Estradiol (AID 2283440); conditions: actives raise or lower the signal;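 note: estradiol secreted into medium quantified by LC-MS/MS after dansyl derivatisation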
Outline: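 Readout is estradiol in conditioned medium, quantified by reverse-phase HPLC-MS/MS against a 7-point standard curve. Cells: H295R, forskolin-stimulated, then dosed 48 h in 0.1% DMSO; activity fitted in both directions relative to DMSO.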

[8] = target: Peroxisome proliferator-activated receptor gamma (Homo sapiens) (UniProt P37231); experiment: OT_PPARg_PPARgSRC1_1440: Odyssey Thera (OT) 24-hour Protein-Complementation Assay for Peroxisome Proliferator-activated Receptor Gamma/ SRC-1 Co-activator (AID 2283388; active = hit-call score of the fitted dose curve at least 0.9, where 1 is the maximum;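 note: nuclear to cytoplasmic ratio of reconstituted Venus YFP fluorescence in fixed imaged cells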)
Peroxisome proliferator-activated receptor gamma (Homo sapiens), sequence (P37231 whole entry, looked up, the tested form may be a part): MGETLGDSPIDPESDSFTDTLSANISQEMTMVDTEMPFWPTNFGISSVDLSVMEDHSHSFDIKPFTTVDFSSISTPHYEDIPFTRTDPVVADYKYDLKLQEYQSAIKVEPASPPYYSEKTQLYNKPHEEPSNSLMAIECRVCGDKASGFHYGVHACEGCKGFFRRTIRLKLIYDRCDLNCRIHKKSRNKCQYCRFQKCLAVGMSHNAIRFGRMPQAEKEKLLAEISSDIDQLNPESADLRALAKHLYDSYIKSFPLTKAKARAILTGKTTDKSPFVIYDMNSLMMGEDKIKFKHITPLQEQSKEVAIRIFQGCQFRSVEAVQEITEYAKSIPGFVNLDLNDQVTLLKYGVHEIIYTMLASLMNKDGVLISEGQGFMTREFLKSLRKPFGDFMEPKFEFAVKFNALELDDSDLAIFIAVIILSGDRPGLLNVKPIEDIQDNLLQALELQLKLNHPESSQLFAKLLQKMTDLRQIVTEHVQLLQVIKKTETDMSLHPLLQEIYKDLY
Outline: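 Cells carrying the PPARg/SRC-1 fragment-complementation reporter receive compound for 24 hours, are fixed and counterstained with Draq5, then imaged. Increased nuclear relative to cytoplasmic YFP fluorescence above DMSO baseline indicates binding activity.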

[9] = CEETOX_H295R_ANDR: CeeTox H295R High-throughput Steroidogenesis Assay for Androstenedione (ANDR) (AID 2283436); conditions: actives raise or lower the signal
Outline: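 H295R human adrenal cells (passages ≤10) were exposed to test chemicals for 48 h; androstenedione in medium was MTBE-extracted and quantified by HPLC-MS/MS against a 7-point standard curve. Bidirectional fitting used DMSO as baseline.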

Measured: AC50

Oc1cccc(-c2ccccc2)c1
active: [3] 9.06 µM
not listed: [8] | [9]
inactive: all other assays above

O=S1OC[C@@H]2[C@H](CO1)[C@]1(Cl)C(Cl)=C(Cl)[C@@]2(Cl)C1(Cl)Cl (some centres undefined)
active: [1] 39.7 µM | [2] 12.1 µM | [3] 41.2 µM | [9] 50 µM | [5] 38.3 µM | [6] 16.3 µM
inactive: [8] | [4]

Oc1c(Cl)cc(Cl)cc1Cl
active: [3] 66.5 µM
inactive: [2]

COC(=O)Nc1cccc(OC(=O)Nc2cccc(C)c2)c1
active: [1] 9.94 µM | [2] 4.29 µM | [6] 19.8 µM
inactive: [8] | [3] | [4] | [5]

O=[N+]([O-])c1ccc(Nc2ccccc2)cc1
active: [3] 1.42 µM
not listed: [8] | [9]
inactive: all other assays above

CCCSP(=S)(OCC)Oc1ccc(SC)cc1 (centres undefined)
active: [2] 14 µM | [3] 1.41 µM
inactive: [8] | [7]

CCOCn1c(-c2ccc(Cl)cc2)c(C#N)c(Br)c1C(F)(F)F
active: [1] 15.3 µM | [2] 6.2 µM | [3] 13.2 µM | [5] 7.15 µM | [7] 4.19 µM
inactive: [8] | [4] | [6]

O=[N+]([O-])c1ccccc1O
inactive: [8]

Cc1cc(C)cc(C)c1
inactive: [2] | [3]

C[C@]12CC[C@@H](O)C[C@@H]1CC[C@@H]1[C@@H]2CC[C@]2(C)C(=O)CC[C@@H]12
inactive: [1] | [2] | [5]
active: [3] 1.87 µM | [4] 1.98 µM | [6] 2.64 µM

CCOP(=O)(OCC)OC(=CCl)c1ccc(Cl)cc1Cl
active: [1] 5.43 µM | [3] 5.16 µM | [4] 5.28 µM | [5] 5.66 µM | [6] 5.48 µM
inactive: [2]

OC(Cc1ccccc1Cl)(Cn1cncn1)C1(Cl)CC1 (centres undefined)
inactive: [3] | [6]
active: [1] 11.8 µM | [2] 1.37 µM | [4] 6.94 µM | [5] 6.05 µM | [7] 3.86 µM

O=c1nc(O)n(Cl)c(=O)n1Cl
inactive: [8]

CC(C)(C)c1ccccc1O
not listed: [7] | [9]
inactive: all other assays above

CC(C)=CC1C(C(=O)OCc2cccc(Oc3ccccc3)c2)C1(C)C (centres undefined)
active: [1] 29.3 µM | [2] 25.7 µM | [3] 26.9 µM
inactive: [4] | [5] | [6] | [7]

Cc1cc(Cl)ccc1O
active: [3] 28.3 µM
not listed: [7] | [9]
inactive: all other assays above

Nc1ccc(N)cc1
inactive: [8] | [2] | [3]

O=C1c2ccccc2C(=O)C1C(=O)C(c1ccccc1)c1ccc(Cl)cc1 (centres undefined)
active: [8] 69.3 µM

CCCCCCCCCCCCN(C)C
not listed: [9]
inactive: all other assays above

— PubChem BioAssay (EPA / NIEHS)
